Source: PubChem BioAssay (NCATS)
Results filed as inconclusive are left out. The source made the active and inactive calls. Unless noted, the call rests on the fitted dose curve; in most records, active means well fitted curve in the direction sought with a large enough effect; inconclusive means small, poorly fitted or top-dose-only effect, or another doubt; inactive means no such curve, though single readings can be large; an effect the other way counts as inactive or inconclusive.

Legend:
[1] = Cell Viability - Renal Proximal Tubule (AID 545);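 further: cells exposed to compound for 40 hours; 0% = DMSO only and -100% = 100 µM tamoxifen; nearly all actives have a fitted effect of over 40% in size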
Outline: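 Primary rat renal proximal tubule cells (1000/well) were treated with compounds for 40 hr at 37 °C in complete medium. Intracellular ATP was measured by CellTiter-Glo luminescence, and AC50 values came from Hill-equation fits of concentration-response data.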

[2] = Cell Viability - Mesenchymal (AID 546);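 further: potency means the concentration at half of the fitted maximal effect; cells exposed to compound for 40 hours before reading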
Outline: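 CellTiter-Glo luminescence (intracellular ATP, 20 min room temperature) after 40 hr compound exposure at 37 °C of 1000 glomerulus-derived human kidney mesenchymal cells/well; AC50 values obtained by fitting qHTS concentration-response data to the Hill equation.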

[3] = Cellular Toxicity (caspase-3) HepG2 (AID 654);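 further: cells exposed to compound for 16 hours before reading; 0% = DMSO alone and 100% = caspase signal from 100 µM tamoxifen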
Outline: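 Caspase 3/7 activation is measured as a luminescence increase (aminoluciferin substrate) after 16 h compound exposure of human hepatocarcinoma HepG2 cells. AC50 values are Hill fits, scaled between DMSO baseline and 100 uM tamoxifen stimulation.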

[4] = Cellular Toxicity (caspase-3) Jurkat (AID 655);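 further: cells exposed to compound for 16 h at 37 °C before reading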
Outline: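 Jurkat cells (5000/well) in complete medium were treated with compounds for 16 hr at 37 °C, then Caspase-Glo 3/7 luminescence was read after 20 min at room temperature. Data normalized to DMSO (basal) and 100 uM tamoxifen (100%); AC50 from Hill fit.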

[5] = Cellular Toxicity (caspase-3) HUV-EC-C (AID 656);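 further: 0% = DMSO basal and 100% = 100 µM tamoxifen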
Outline: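 HUV-EC-C endothelial cells, 1000/well, were pre-incubated 5 hr at 37°C, then exposed to compounds for 16 hr at 37°C. Caspase-Glo 3/7 luminescence was read after 20 min at room temperature. AC50 came from Hill fits, normalized to DMSO and 100 uM tamoxifen.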

[6] = Cellular Toxicity (caspase-3) SHSY5Y (AID 657)
Outline: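 SH-SY5Y human neuroblastoma cells (1500/well) were treated with compounds for 16 h at 37 °C, then Caspase-Glo 3/7 luminescence was read after 1 h at room temperature. Data normalized to DMSO and 10 uM staurosporine; AC50 from Hill fits.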

[7] = Cellular Toxicity (caspase-3) BJ (AID 658);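 further: 0% = DMSO basal and 100% = 10 µM staurosporine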
Outline: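 Caspase-Glo 3/7 luminescence, read 1 hr after reagent at room temperature, in normal BJ fibroblasts exposed 16 hours at 37 °C. AC50 values from Hill-equation concentration-response, scaled between DMSO basal and 10 uM staurosporine as 100%.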

[8] = target: Estrogen receptor (Homo sapiens) (UniProt P03372); experiment: qHTS assay for small molecule agonists of estrogen receptor alpha signaling (AID 588514; calls by dose curve;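 further: 0% = vehicle only and 100% = reference agonist; nearly all actives have a fitted effect of over 70% in size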)
Outline: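 EC50 and efficacy came from Hill fits of beta-lactamase reporter signal (CCF4 dye, 2 h at room temperature) scaled between DMSO and 20 nM 17-beta-estradiol. Agonist mode: HEK293 ER-alpha-UAS-bla cells in charcoal/dextran-stripped serum medium, 18 h compound exposure at 37 C.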

[9] = target: Androgen receptor (Homo sapiens) (UniProt P10275); experiment: qHTS assay for small molecule antagonists of androgen receptor signaling (AID 588516; active means well fitted curve in the direction sought with a large enough effect in the signal ratio, with a control signal flat, not every such curve was filed as active; the % refers to the signal ratio; further: on the % scale 0 is the no-effect control and ±100 the full control effect)
Outline: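 AR-UAS-bla-GripTite HEK 293 cells (2000/well, 5 h at 37 C) received compound titrations, then R1881 at 10 nM final; after 16 h at 37 C, CCF4 dye 2 h RT, beta-lactamase fluorescence read; IC50 from Hill fits.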

[10] = target: Glucocorticoid receptor (Homo sapiens) (UniProt P04150); experiment: qHTS assay for small molecule agonists of glucocorticoid receptor signaling (AID 588532; active means well fitted curve in the direction sought with a large enough effect in the signal ratio, with a control signal flat; the % refers to the signal ratio;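 further: 100% = dexamethasone at 0.1 µM and 0% = DMSO only wells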); conditions: HeLa MMTV-bla, beta-lactamase ratio, agonist, 18 h; stronger effect = higher value; percent of dexamethasone control, DMSO zero
Outline: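 Agonist-mode qHTS: GRE-driven beta-lactamase in HeLa cells exposed 18 h to titrated compounds (up to 92 uM), then CCF4 ratio read after 2 h at RT; Hill-fitted EC50, efficacy relative to 0.1 uM dexamethasone.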

[11] = target: Glucocorticoid receptor (Homo sapiens) (UniProt P04150); experiment: qHTS assay for small molecule antagonists of glucocorticoid receptor signaling (AID 588533; active means well fitted inhibition curve with a large enough effect in the signal ratio, with a control signal flat, not every such curve was filed as active; the % refers to the signal ratio;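 further: cells stimulated with 2 nM dexamethasone as agonist; on the % scale 0 is the no-effect control and ±100 the full control effect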)
Outline: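 Antagonist-mode qHTS: compound titrations added to GRE-bla HeLa cells, then dexamethasone 2 nM final; 18 h, 37 C. CCF4 FRET fluorescence normalized to dexamethasone and DMSO; IC50 from Hill fit.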

[12] = qHTS assay for small molecule antagonists of retinoid X receptor alpha signaling (AID 588546; active means well fitted inhibition curve with a large enough effect in the signal ratio, with a control signal flat, not every such curve was filed as active; the % refers to the signal ratio;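 further: cells stimulated with 9-cis-retinoic acid as agonist; on the % scale 0 is the no-effect control and ±100 the full control effect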); conditions: HEK293T RXRa-UAS-bla, beta-lactamase ratio, antagonist mode; measured here: W530 green channel, cytotoxicity proxy
Outline: (§1)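 Beta-lactamase reporter inhibition, read as CCF4 fluorescence ratio (ex 405, em 460/530 nm) after 2 h at RT. HEK293T UAS-bla cells, 2500/well, were stimulated with 9-cis-RA at 500 or 100 nM final alongside test compound for 18 h at 37 C.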

[13] = target: Retinoic acid receptor RXR-alpha (Homo sapiens) (UniProt P19793); experiment: as above; conditions: HEK293T RXRa-UAS-bla, beta-lactamase ratio, antagonist mode
Outline: as §1

[14] = qHTS assay for small molecule disruptors of the mitochondrial membrane potential - 1 hr assay (AID 651754; calls by dose curve; further: on the % scale 0 is the no-effect control and ±100 the full control effect; nearly all actives have a fitted effect of over 35% in size)
Outline: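 Mitochondrial potential in living HepG2 cells after 1 hr compound treatment at 37C was read with Mito-MPS dye added for a further 30 min. Red aggregate and green monomer fluorescence were measured; loss of potential leaves dye as cytoplasmic monomers.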

[15] = qHTS assay for small molecule disruptors of the mitochondrial membrane potential - 5 hr assay (AID 651755; calls by dose curve; further: on the % scale 0 is the no-effect control and ±100 the full control effect; nearly all actives have a fitted effect of over 40% in size)
Outline: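 Membrane-potential dye readout: red aggregate (540 ex/590 em) versus green monomer (490 ex/535 em) fluorescence after 30 min dye loading, following 5 hr compound exposure at 37C of overnight-plated HepG2 cells.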

[16] = target: Tumor necrosis factor (Homo sapiens) (UniProt P01375); experiment: qHTS assay to identify small molecules that stimulate Tumor Necrosis Factor-alpha (TNF-alpha) secretion (AID 651757; active means well fitted curve in the direction sought with a large enough effect in the signal ratio; the % refers to the signal ratio; further: 0% is about no effect)
Outline: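 Secreted TNF-alpha quantified by TR-FRET sandwich of two labeled anti-TNF-alpha antibodies, incubated 3 hr at room temperature. Preceded by 17 hr, 37 C compound treatment of THP-1 cells at 3000 cells/well.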

[17] = qHTS assay to identify small molecules that stimulate interleukin-8 (IL-8) secretion (AID 651758; active means well fitted activation curve with a large enough effect in the signal ratio; the % refers to the signal ratio; further: 0% is about no effect)
Outline: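 Secreted IL-8 measured homogeneously by TR-FRET (two labelled anti-IL-8 antibodies, 1-3 h at room temperature) after a 16 h, 37 C compound treatment of THP-1 cells at 2000 cells/well.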

[18] = qHTS assay for environmental chemicals that activate the Aryl hydrocarbon Receptor (AhR) signaling pathway (AID 651777); conditions: 1A2-DRE human hepatoma cells, luciferase, 24 h; stronger effect = higher value; further: % of control where 0% means no effect; nearly all actives have a fitted effect of over 15% in size
Outline: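 1A2-DRE human hepatoma reporter line; 1,200 cells/well; cmpd or DMSO 24 h, 37 C/5% CO2; One-Glo 30 min RT; luciferase lum.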

[19] = target: Peroxisome proliferator-activated receptor alpha (Homo sapiens) (UniProt Q07869); experiment: qHTS assay for small molecule agonists of the peroxisome proliferator-activated receptor alpha (PPARalpha) signaling pathway (AID 651778); conditions: PathHunter PPARalpha complementation, chemiluminescence, 6 h; stronger effect = higher value; further: % of control where 0% means no effect
Outline: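 Chemiluminescence from complemented enzyme reported PPARalpha activation in cells after 6 hr of compound treatment at 37 C. The detection reagent was incubated for 60 min at room temperature, and compounds were scored as agonists.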

[20] = target: Nuclear receptor subfamily 1 group I member 2 (Rattus norvegicus) (UniProt Q9R1A7); experiment: qHTS assay for small molecule activators of the rat pregnane X receptor (rPXR) signaling pathway (AID 651751; call rule not given here; further: 0% is about no effect); conditions: rPXR reporter cells, luciferase (One-Glo), 24 h
Nuclear receptor subfamily 1 group I member 2 (Rattus norvegicus), sequence (Q9R1A7 whole entry, looked up): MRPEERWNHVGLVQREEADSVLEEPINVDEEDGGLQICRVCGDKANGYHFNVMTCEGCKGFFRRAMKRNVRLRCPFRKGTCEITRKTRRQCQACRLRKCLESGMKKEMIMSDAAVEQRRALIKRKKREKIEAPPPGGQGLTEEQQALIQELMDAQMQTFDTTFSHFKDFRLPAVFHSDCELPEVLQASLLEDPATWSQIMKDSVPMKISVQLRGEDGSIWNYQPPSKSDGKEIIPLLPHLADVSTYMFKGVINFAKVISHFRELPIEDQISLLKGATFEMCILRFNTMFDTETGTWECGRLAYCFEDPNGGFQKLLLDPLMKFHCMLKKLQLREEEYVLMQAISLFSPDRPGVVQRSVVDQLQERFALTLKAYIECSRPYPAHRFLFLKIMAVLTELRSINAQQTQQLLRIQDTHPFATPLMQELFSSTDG

Glucocorticoid receptor (Homo sapiens), sequence (P04150 whole entry, looked up): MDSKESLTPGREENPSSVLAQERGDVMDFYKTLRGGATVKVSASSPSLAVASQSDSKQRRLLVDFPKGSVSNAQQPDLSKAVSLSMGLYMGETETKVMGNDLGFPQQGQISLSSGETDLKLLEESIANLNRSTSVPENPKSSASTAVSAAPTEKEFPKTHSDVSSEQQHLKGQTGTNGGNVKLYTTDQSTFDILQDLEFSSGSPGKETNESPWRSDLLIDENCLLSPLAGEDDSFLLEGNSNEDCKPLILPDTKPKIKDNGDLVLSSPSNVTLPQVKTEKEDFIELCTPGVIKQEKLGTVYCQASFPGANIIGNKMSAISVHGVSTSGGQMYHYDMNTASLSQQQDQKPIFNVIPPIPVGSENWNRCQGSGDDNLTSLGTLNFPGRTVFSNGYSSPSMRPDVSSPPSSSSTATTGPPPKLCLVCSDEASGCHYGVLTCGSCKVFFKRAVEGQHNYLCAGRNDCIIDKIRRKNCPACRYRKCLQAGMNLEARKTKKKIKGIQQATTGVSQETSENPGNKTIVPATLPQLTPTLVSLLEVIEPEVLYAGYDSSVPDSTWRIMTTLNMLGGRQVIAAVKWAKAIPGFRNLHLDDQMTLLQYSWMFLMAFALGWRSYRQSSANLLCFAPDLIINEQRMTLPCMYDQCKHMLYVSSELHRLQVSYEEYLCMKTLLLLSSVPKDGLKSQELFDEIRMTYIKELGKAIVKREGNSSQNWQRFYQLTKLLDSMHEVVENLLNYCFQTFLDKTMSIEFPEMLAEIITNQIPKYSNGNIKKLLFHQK
Estrogen receptor (Homo sapiens), sequence (P03372 whole entry, looked up): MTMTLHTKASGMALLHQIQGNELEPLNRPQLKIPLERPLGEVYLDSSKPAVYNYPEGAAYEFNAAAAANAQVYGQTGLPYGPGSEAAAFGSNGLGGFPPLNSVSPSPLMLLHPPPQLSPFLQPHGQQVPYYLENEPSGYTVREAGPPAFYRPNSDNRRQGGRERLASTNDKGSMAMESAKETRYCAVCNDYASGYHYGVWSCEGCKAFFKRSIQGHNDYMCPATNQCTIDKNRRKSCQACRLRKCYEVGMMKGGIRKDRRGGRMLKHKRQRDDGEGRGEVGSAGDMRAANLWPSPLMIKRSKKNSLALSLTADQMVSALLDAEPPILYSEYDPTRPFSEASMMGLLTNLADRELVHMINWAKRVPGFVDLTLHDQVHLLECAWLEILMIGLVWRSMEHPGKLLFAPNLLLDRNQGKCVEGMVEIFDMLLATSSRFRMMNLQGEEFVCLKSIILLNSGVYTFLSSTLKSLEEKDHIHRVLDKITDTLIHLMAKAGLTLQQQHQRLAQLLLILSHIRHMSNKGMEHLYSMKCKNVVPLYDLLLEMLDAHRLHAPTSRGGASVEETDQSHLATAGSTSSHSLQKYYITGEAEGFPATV
Retinoic acid receptor RXR-alpha (Homo sapiens), sequence (P19793 whole entry, looked up): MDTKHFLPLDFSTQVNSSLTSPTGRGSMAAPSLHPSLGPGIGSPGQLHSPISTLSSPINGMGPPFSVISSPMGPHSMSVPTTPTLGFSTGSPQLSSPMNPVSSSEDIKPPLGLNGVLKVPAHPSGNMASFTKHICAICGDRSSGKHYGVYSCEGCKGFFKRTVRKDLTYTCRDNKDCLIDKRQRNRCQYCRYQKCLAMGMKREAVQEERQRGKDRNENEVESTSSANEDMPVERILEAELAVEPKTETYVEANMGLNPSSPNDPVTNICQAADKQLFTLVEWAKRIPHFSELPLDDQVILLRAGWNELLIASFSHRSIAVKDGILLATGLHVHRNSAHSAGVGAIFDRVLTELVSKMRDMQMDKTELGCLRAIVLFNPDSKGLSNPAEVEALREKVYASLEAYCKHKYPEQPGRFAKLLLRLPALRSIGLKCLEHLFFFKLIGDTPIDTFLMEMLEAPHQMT
Androgen receptor (Homo sapiens), sequence (P10275 whole entry, looked up): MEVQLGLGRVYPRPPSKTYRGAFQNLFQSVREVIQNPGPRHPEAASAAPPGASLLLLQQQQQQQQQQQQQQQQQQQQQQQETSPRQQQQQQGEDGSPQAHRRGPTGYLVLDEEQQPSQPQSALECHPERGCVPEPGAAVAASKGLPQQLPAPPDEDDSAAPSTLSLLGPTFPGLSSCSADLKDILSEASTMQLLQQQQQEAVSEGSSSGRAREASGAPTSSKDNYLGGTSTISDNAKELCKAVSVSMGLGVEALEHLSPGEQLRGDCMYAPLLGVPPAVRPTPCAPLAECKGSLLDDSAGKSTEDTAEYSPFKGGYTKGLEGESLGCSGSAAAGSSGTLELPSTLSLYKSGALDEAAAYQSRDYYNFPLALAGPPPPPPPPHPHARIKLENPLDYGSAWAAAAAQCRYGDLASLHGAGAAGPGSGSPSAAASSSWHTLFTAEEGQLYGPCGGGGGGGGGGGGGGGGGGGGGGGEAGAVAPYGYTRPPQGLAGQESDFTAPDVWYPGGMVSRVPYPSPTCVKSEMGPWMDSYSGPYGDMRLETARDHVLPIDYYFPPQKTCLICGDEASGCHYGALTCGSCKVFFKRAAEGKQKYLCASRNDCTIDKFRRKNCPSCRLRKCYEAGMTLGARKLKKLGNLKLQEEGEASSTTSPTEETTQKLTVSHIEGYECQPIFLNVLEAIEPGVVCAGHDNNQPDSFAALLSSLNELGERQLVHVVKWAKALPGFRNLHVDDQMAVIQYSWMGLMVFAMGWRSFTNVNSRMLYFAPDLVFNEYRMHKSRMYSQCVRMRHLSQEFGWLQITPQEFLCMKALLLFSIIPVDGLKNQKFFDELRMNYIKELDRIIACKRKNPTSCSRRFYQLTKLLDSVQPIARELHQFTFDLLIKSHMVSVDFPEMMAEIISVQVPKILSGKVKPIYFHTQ
Peroxisome proliferator-activated receptor alpha (Homo sapiens), sequence (Q07869 whole entry, looked up): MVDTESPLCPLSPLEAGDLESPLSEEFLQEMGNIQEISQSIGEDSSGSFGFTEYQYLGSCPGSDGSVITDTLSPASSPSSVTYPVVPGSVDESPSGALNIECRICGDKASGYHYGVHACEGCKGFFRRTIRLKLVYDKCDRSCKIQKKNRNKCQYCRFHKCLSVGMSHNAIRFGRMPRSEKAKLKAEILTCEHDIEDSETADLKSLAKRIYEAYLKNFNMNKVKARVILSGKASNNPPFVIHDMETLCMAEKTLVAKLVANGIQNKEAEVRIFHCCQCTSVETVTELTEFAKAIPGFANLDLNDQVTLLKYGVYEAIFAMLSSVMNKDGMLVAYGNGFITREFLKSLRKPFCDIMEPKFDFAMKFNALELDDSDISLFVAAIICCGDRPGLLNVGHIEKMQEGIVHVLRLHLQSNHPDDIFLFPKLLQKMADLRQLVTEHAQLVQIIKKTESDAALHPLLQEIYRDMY
Tumor necrosis factor (Homo sapiens), sequence (P01375 whole entry, looked up): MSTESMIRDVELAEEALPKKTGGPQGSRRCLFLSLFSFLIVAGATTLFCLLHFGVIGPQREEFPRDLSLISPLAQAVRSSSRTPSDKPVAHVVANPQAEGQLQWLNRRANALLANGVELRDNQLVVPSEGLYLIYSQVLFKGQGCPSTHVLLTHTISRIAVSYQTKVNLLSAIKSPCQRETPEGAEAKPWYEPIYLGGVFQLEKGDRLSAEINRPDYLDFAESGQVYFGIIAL

CN(C)CCOC(c1ccccc1)c1ccccc1 (tested in a mixture with another compound)
inactive: outcome [1] | outcome [3] | outcome [4] | outcome [5] | outcome [6] | outcome [7] | outcome [8] | outcome [9] | activation [10] 1.99% | outcome [11] | max response [13] -6.76% | outcome [14] | outcome [15] | outcome [16] | outcome [17] | activation [18] 0.508% | max response [19] 0.237% | max response [20] -6.62%
active: Potency [2] 25.1 µM
3.3%: max response [12]
